A short description of test [1]: qHTS assay to identify small molecule agonists of the hypoxia (HIF-1) signaling pathway - cell viability counter screen (AID 1224844; calls by dose curve; note: nearly all actives have a fitted effect of over 50% in size; note: potency is the fitted concentration of half-maximal effect). Put shortly:
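Multiplexed with the HRE beta-lactamase assay, this viability read used CellTiter-Glo luminescence (30 min, RT) on HRE-bla ME-180 cells treated 17 hrs with compounds in 0.5% dialyzed FBS medium.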

Test [2] is described as follows: qHTS assay to identify small molecule agonists of H2AX - cell viability counter screen (AID 1224847; calls by dose curve; note: nearly all actives have a fitted effect of over 30% in size; note: potency is the fitted concentration of half-maximal effect). In a few lines:
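CHO-K1 cells plated overnight at 37C, then exposed 3 h at 37C to compounds at 15 concentrations (0.76% DMSO final). Viability by CellTiter-Glo luminescence after 30 min at room temperature.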
(qHTS replaces the single test concentration by a dilution series.)

Test [3] in a line: qHTS assay to identify small molecule agonists of the estrogen related receptor (ERR) signaling pathway from Tox21 library (AID 1224849; calls by dose curve; note: nearly all actives have a fitted effect of over 15% in size). The settings on record: ERR reporter cell line, ONE-Glo luciferase, 18 h; at 92.4 µM (top of the series) unless noted. Put shortly:
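Six hours post-seeding at 37 C/5% CO2, ERR cells receive DMSO-solubilised compounds; after 18 h at 37 C, ONE-Glo reagent is applied and luminescence recorded.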

Test [4] in a line: qHTS RealTime-Glo MT Cell Viability Assay in HepG2 cells - 24 hour (AID 1224867). Note: nearly all actives have a fitted effect of over 50% in size. Note: potency is the fitted concentration of half-maximal effect. In a few lines: (§1)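 Tox21 10K library screened in qHTS format on HepG2 cells carrying RealTime-Glo reagents. Compounds were added after a 5 h preincubation, and the luminescent signal from continuous culture was measured repeatedly during 40 h treatment.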
A short description of test [5]: qHTS RealTime-Glo MT Cell Viability Assay in HEK293 cells - 32 hour (AID 1224868). Note: nearly all actives have a fitted effect of over 50% in size. Note: potency is the fitted concentration of half-maximal effect. In a few lines: (§2)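 Luminescence generated by NanoLuc from substrate produced by living HEK293 cells served as the viability signal. Each value reflects the reading at its stated time point during continuous 40 h compound exposure at 37 C.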
Test [6] is described as follows: A CellTox Green Cytotoxicity Assay to monitor cytotoxicity in HEK293 cells - 0 hour (AID 1224869). Note: nearly all actives have a fitted effect of over 50% in size. In a few lines:
(§3)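 Seeding of HEK293 cells together with cytotoxicity dye preceded a 5 h incubation at 37 C/5% CO2. Test compounds in DMSO were then added and fluorescence monitored across 40 h.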

Test [7] can be described thus: qHTS RealTime-Glo MT Cell Viability Assay in HepG2 cells - 40 hour (AID 1224870). Note: nearly all actives have a fitted effect of over 50% in size. Note: potency is the fitted concentration of half-maximal effect. In a few lines: (§4)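 HepG2 cells (600/well) mixed with RealTime-Glo MT reagent, settled 5 h at 37 C/5% CO2 before compound addition. Nonlytic NanoLuc luminescence from viable-cell prosubstrate reduction read repeatedly during 40 h treatment at 37 C.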
Test [8] in a line: A CellTox Green Cytotoxicity Assay to monitor cytotoxicity in HEK293 cells - 40 hour (AID 1224871). Note: nearly all actives have a fitted effect of over 45% in size. Note: potency is the fitted concentration of half-maximal effect. Put shortly:
as §3

The nature of test [9]: qHTS RealTime-Glo MT Cell Viability Assay in HEK293 cells - 16 hour (AID 1224872). Note: nearly all actives have a fitted effect of over 50% in size. Note: potency is the fitted concentration of half-maximal effect. In a few lines:
as §2

Test [10] in a line: qHTS RealTime-Glo MT Cell Viability Assay in HepG2 cells - 8 hour (AID 1224873). Note: nearly all actives have a fitted effect of over 55% in size. Note: potency is the fitted concentration of half-maximal effect. Put shortly: as §4
A short description of test [11]: qHTS RealTime-Glo MT Cell Viability Assay in HEK293 cells - 40 hour (AID 1224874). Note: nearly all actives have a fitted effect of over 50% in size. Note: potency is the fitted concentration of half-maximal effect. The conditions noted are these: RealTime-Glo luminescence; max response: active compounds read low. Put shortly:
(§5)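 Tox21 screen in HEK293 using RealTime-Glo MT chemistry, with cells and reagent co-dispensed. Luminescence proportional to viable cell number was captured at intervals during 40 h compound exposure at 37 C.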

Test [12] is described as follows: A CellTox Green Cytotoxicity Assay to monitor cytotoxicity in HEK293 cells - 24 hour (AID 1224875). Note: nearly all actives have a fitted effect of over 45% in size. Note: potency is the fitted concentration of half-maximal effect. In a few lines: as §3
The nature of test [13]: A CellTox Green Cytotoxicity Assay to monitor cytotoxicity in HepG2 cells - 16 hour (AID 1224876). Note: nearly all actives have a fitted effect of over 45% in size. Note: potency is the fitted concentration of half-maximal effect. Put shortly:
(§6)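 Nonlytic assay: viable cells exclude the dye, so fluorescence scales with cell death. HepG2 at 600 cells/well, compounds added after 5 h, signal read across 40 h.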

A short description of test [14]: qHTS RealTime-Glo MT Cell Viability Assay in HepG2 cells - 32 hour (AID 1224877). Note: nearly all actives have a fitted effect of over 55% in size. Note: potency is the fitted concentration of half-maximal effect. In a few lines:
as §1

Test [15] can be described thus: A CellTox Green Cytotoxicity Assay to monitor cytotoxicity in HepG2 cells - 24 hour (AID 1224878). Note: nearly all actives have a fitted effect of over 45% in size. Note: potency is the fitted concentration of half-maximal effect. Put shortly: as §6
Test [16] can be described thus: A CellTox Green Cytotoxicity Assay to monitor cytotoxicity in HepG2 cells - 40 hour (AID 1224879). Note: nearly all actives have a fitted effect of over 40% in size. Note: potency is the fitted concentration of half-maximal effect. Put shortly:
as §6

Test [17] in a line: qHTS RealTime-Glo MT Cell Viability Assay in HEK293 cells - 0 hour (AID 1224880). In a few lines: as §5
Test [18] is described as follows: qHTS assay to identify small molecule antagonists of the estrogen related receptor (ERR) signaling pathway from Tox21 library (AID 1224848). Note: nearly all actives have a fitted effect of over 50% in size. In a few lines:
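Luminescent reporter read-out (ONE-Glo) from NTP's ERR cell line after 18 h treatment at 37 C with DMSO-dissolved Tox21 compounds; cells pre-plated 6 h beforehand at 2,000 per well.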

Test [19] is described as follows: qHTS assay to identify small molecule agonists of H2AX (AID 1224845; active = well fitted activation curve with a large enough effect in the signal ratio in the repeat runs, not every such curve was filed as active; the % refers to the signal ratio). Put shortly: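 Wild-type CHO-K1 cells, plated overnight, exposed 3hr at 37C to 15 concentrations (0.76% DMSO final). Lysed, then HTRF anti-pH2AX (S139) cryptate and anti-H2AX-d2 antibodies, 24 hr room temperature; 665/620 nm emission read.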
A short description of test [20]: qHTS assay to identify small molecule agonists of the hypoxia (HIF-1) signaling pathway (AID 1224846; active = well fitted activation curve with a large enough effect in the signal ratio in the repeat runs, not every such curve was filed as active; the % refers to the signal ratio). Put shortly: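 Hypoxia-pathway activation was scored as increased beta-lactamase from an HRE-controlled reporter in ME-180 cells; plated at 2,000 cells per well with 0.5% dialyzed FBS, they were exposed 17 hrs to compounds and then given CCF4-AM.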

Values joined by “and” are separate entries in the source; they are usually repeats but may differ in a detail not shown here. Identical values can stand only once. Unmarked numbers belong to inactive results. Results filed as inconclusive are left out. Active and inactive are the calls of the source. Unless noted, calls come from the whole dose curve; as a rule, active = well fitted curve in the direction sought with a large enough effect in the repeat runs; inconclusive = weak or mixed curves; inactive = no such curve, though single readings can be large; an effect the other way counts as inactive or inconclusive.
% is set by controls: 0 for no effect and ±100 for the full control effect.

In the case of `O=C1C2(Cl)C3(Cl)C4(Cl)C(Cl)(Cl)C5(Cl)C3(Cl)C1(Cl)C5(Cl)C24Cl` (stereo not given), the Potency in test [1] is 21.5 µM (active); in test [2], 49.6 µM (active) and 96.5 µM (active); in test [4], 42.9 µM (active) and 46.9 µM (active); in [5], 19.2 µM (active) and 41.8 µM (active); in test [7], 54 µM (active) and 46.9 µM (active); in [8] it was 42.9 µM (active) and 52.6 µM (active). Also, the Potency in test [9] is 21.5 µM (active) and 41.8 µM (active); in [10], 42.9 µM (active) and 46.9 µM (active); in [11], 13.6 µM (active) and 37.3 µM (active); in test [12], 38.3 µM (active) and 52.6 µM (active); in [13], 24.1 µM (active) and 41.8 µM (active); in [14], 48.2 µM (active) and 46.9 µM (active). Moreover, the Potency in test [15] is 48.2 µM (active) and 41.8 µM (active); in [16] it was 21.5 µM (active) and 37.3 µM (active). Moreover, the activity change, positive = activation in [3] is -74.4% and -66.3%. Further, the Potency entry in [6] and in test [17] was “inactive” throughout.
Consider `c1ccc(Nc2ccc(Nc3ccccc3)cc2)cc1`, for which the Potency result in [1], in [18], in test [4], in test [7], in test [13] and in test [14] was “inactive” in each case. For the same compound, the Potency entry in test [15] and in test [16] was “inactive” in each case. The activity change, positive = activation in test [3] is -22.9%. Moreover, the values for the Potency in [5] and in test [9] were 21.8 µM (active) and 19.4 µM (active), respectively.
Turning to `[C-]1=CC=CC1.[Cl][Zr+2][Cl].c1cc[cH-]c1`, the Potency result in [1], in test [2], in [6], in [7], in test [8] and in [9] was “inactive” in each case. Moreover, the Potency result in test [10], in [12], in [13], in test [15], in [16] and in test [17] was “inactive” in each case.
As for `O=C(O)CCCCCCNC1c2ccccc2CCc2ccccc21`, the Potency result in test [19], in [20], in [2], in [4], in test [5] and in [6] was “inactive” each time. Moreover, the Potency result in test [7], in test [8], in [9], in test [10], in test [12] and in test [13] was “inactive” throughout. Besides, the Potency result in [14], in test [15], in test [16] and in [17] was “inactive” throughout.
On to `BrCC(Br)(Br)Br`, for which the Potency result in test [19], in test [20], in [2], in test [4], in test [6] and in [7] was “inactive” in each case. Besides, the Potency result in [10], in test [12], in [13], in [14], in test [16] and in test [17] was “inactive” throughout. Moreover, the activity change, positive = activation in [3] was 15.6%. Moreover, the Potency in test [5] is 45.3 µM (active); in test [9], 25.5 µM (active).
Consider `ClC1=C(Cl)[C@]2(Cl)[C@H]3[C@H]([C@@H]4C=C[C@H]3C4)[C@@]1(Cl)C2(Cl)Cl`, for which the Potency is 43.6 µM (active) in test [1]; 89.8 µM (active) in test [2]; 54.9 µM (active) in test [4]; 48.9 µM (active) and 49 µM (active) in test [5]; 54.9 µM (active) and 49 µM (active) in test [8]; 49 µM (active) in test [10]. Further, the Potency in test [11] was 48.9 µM (active) and 43.6 µM (active); in test [12], 48.9 µM (active) and 49 µM (active); in test [13] it was 54.9 µM (active); in test [16], 54.9 µM (active). Besides, the Potency result in [6] and in [17] was “inactive” throughout.
On to `CCCCON=O`, for which the Potency result in [19], in test [20], in [2], in test [18], in test [4] and in test [5] was “inactive” in each case. In addition, the Potency result in test [6], in test [7], in [8], in test [9], in [10] and in test [12] was “inactive” in each case. For the same compound, the Potency entry in [13], in test [14], in [15], in [16] and in test [17] was “inactive” in each case. The activity change, positive = activation in test [3] is -4.4%. Moreover, the max response in [11] is 4.44%.
As to `CC(C)[C@@H](Nc1ccc(C(F)(F)F)cc1Cl)C(=O)OC(C#N)c1cccc(Oc2ccccc2)c1` (stereo not given in full), the Potency result in [1], in [4], in test [5], in [6], in test [7] and in test [8] was “inactive” each time. Also, the Potency result in test [12], in test [13], in [14], in [15], in test [16] and in test [17] was “inactive” in each case. The max response in test [11] is -6.7%.
Take `C1=CCC=C1`: the Potency result in [1], in test [2], in test [6], in test [7], in test [8] and in test [10] was “inactive” throughout. Moreover, the Potency result in test [12], in [13], in [15], in test [16] and in test [17] was “inactive” in each case.
Take `CCCCC/C=C\C/C=C\C/C=C\C/C=C\CCCC(=O)NCC(=O)O`: the Potency entry in test [1], in test [4], in [5], in [6], in test [7] and in [8] was “inactive” each time. The Potency entry in test [9], in test [10], in test [12], in test [13], in test [14] and in test [15] was “inactive” throughout. In test [16], the Potency entry was “inactive”. Moreover, the max response in test [11] is -10.5%.

The values are drawn from PubChem BioAssay (Tox21).
